An excerpt weighted towards active compounds, which were near 1.6% of everything screened.
PG9 Ab binder – binders of HIV-1 gp120 antibody PG9, primary screen, biochemical, TR-FRET. HIV-1 gp120 / PG9 antibody interaction. TR-FRET gp120-PG9 antibody binding. inhibition, % at 6.7 µM. 0.43% of 360,000 active; in the data active = inhibition above about 8.5%
V-ATPase pH – regulators of yeast V-ATPase proton pumping, primary screen, pHLuorin cytosolic pH fluorescence. S. cerevisiae. response, % at 10 µM. 0.37% of 350,000 active; in the data active = response mostly above about 7.3%, no sharp cut-off; inactive = mostly below about 5.4%; note: actives read high
NPR2 activator – human GC-B receptor activators, primary screen, HEK293 GC-B cells, cGMP TR-FRET, EC30 CNP | activation, % at 10 µM | 0.11% of 370,000 active | Atrial natriuretic peptide receptor 2 (Homo sapiens), P20594 | 0% at EC30 CNP, 100% saturating CNP | AID 1920062, 2024;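 active = activation at 10 µM reaching about 35% in either raw or pattern-adjusted values, limit read from the data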
NR1D1 modulator – modulators of Rev-erb alpha DNA binding, primary screen, biochemical, FITC-DNA, fluorescence polarization, uHTS; activity, % at 10 µM; Nuclear receptor subfamily 1 group D member 1 (Homo sapiens), P20393; Rev-erbα–FITC-DNA binding, 90 min; AID 1259318, 2017; 0.79% of 370,000 active;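 active = activity above about 14%, limit read from the data; passing the limit was not always enough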;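 note: 0% = DMSO wells with 35 nM protein and 100% = DMSO wells with 750 nM protein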
NPR1 activator – GC-A stimulated cGMP production enhancers – HEK293 GC-A cells, cGMP TR-FRET, EC30 ANP, primary screen. activation, % at 10 µM. 0% at EC30 ANP, 100% saturating ANP. Atrial natriuretic peptide receptor 1 (Homo sapiens), P16066. 0.14% of 370,000 active; in the data active = activation above about 40%
Target sequence (P16066 whole entry, looked up): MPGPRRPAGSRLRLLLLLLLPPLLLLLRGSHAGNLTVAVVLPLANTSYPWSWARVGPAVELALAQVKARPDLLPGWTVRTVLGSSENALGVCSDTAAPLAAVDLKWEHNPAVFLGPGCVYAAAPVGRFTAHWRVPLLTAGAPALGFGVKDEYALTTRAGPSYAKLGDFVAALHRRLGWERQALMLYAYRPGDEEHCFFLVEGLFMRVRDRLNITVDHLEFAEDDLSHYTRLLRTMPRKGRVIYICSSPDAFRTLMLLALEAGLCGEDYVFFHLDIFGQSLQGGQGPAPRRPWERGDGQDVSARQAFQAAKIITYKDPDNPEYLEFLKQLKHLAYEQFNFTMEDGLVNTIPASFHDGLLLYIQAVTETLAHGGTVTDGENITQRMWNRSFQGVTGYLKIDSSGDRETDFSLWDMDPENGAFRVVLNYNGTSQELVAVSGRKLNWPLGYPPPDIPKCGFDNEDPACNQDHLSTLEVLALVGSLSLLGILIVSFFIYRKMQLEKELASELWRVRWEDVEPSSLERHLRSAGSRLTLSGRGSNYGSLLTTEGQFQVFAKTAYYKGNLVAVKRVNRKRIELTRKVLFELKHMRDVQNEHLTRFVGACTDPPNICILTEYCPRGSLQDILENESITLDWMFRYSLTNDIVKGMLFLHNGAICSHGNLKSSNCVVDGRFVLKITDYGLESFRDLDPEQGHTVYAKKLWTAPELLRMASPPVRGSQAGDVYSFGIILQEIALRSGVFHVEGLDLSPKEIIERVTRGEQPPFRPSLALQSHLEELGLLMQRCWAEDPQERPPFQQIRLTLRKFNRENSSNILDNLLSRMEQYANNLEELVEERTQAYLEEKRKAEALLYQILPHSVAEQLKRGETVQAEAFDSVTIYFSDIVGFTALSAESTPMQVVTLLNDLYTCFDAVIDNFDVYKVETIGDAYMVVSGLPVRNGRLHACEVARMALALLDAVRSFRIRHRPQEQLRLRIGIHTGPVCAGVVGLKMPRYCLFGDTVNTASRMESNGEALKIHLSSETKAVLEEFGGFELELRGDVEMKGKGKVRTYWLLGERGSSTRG
VATPase regulator – yeast V-ATPase proton pumping modulators, confirmation, S. cerevisiae, pH-sensitive GFP, second cherry-pick; AID 602197, 2012; S. cerevisiae pHLuorin cytosolic pH, V-ATPase proton transport; response, % at 10 µM; shares compounds with V-ATPase pH; 2% of 980 active; in the data active = response above about 24%;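 note: plate controls were vehicle wells for no effect and positive control wells for full effect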
* = called active by the depositor; . = no result given.

SMILES | PG9 Ab binder | V-ATPase pH | NPR2 activator | NR1D1 modulator | NPR1 activator | VATPase regulator
COc1ccc(C(=O)CCC(=O)NC2=NCCS2)cc1 | -0.9 | 1.8 | 0.3 | -1.3 | -0.5 | -3.5
COc1ccc(NC(=S)N2CCN(C/C=C/c3ccccc3)CC2)c(OC)c1 | -2.3 | 12.3* | 1.6 | 5.8 | 2.4 | -0.7
O=C(NCCS(=O)(=O)NC1CCCCC1)c1ccc2c(c1)OCO2 | -0.9 | 7.1* | 1.7 | 2.8 | 1.4 | -1.6
COc1ccc(-n2c(SCC(=O)Nc3ccccc3-c3ccccc3)nnc2-c2ccco2)cc1 | . | . | -3.2 | 6.0 | -14.9 | .
O=C(Nc1ccccc1OC(F)F)c1ccccc1 | -1.1 | 11.4* | 2.7 | -2.0 | 1.9 | 2.9
COc1ccc(O)c(CN2CCC(n3nccc3NC(=O)c3ccccc3Cl)CC2)c1 | -1.0 | 9.2* | -4.2 | -1.3 | -1.5 | 2.2
c1ccc(-n2c(SCc3cccc4ccccc34)nnc2-c2ccccn2)cc1 | . | . | -12.5 | -1.1 | -7.9 | .
CCCC(C(=O)NC1CCCC1)N(Cc1ccc(F)cc1)C(=O)c1snc(C(N)=O)c1N (stereo unspecified) | -1.2 | -0.4 | -5.6 | -7.7 | -16.2 | .
COc1ccc(C2/C(=C(\O)c3ccc4c(c3)OCCO4)C(=O)C(=O)N2Cc2cccnc2)cc1OC (stereo unspecified) | 3.1 | -0.2 | 0.8 | -6.2 | 4.6 | .
CN(C)C(CNC(=O)c1ccc(S(=O)(=O)Nc2cccc(C(F)(F)F)c2)cc1)c1ccco1 (stereo unspecified) | -0.7 | 10.2* | -0.3 | 2.6 | -0.1 | 2.2
CC1(C)CC2CC(C)(CN2C(=O)c2cc(-c3ccc(F)cc3)on2)C1 (stereo unspecified) | 0.2 | -0.5 | -2.7 | -3.2 | -6.7 | .
CCCN(CCC)CC(O)COc1ccc2c(c1)OCO2 (stereo unspecified) | -0.8 | 8.9* | 0.5 | -1.5 | 1.6 | -4.2
O=C1NCCN/C1=C\C(=O)c1ccc(F)cc1 | -2.0 | -2.0 | -1.1 | 1.9 | 17.5 | 2.8
COc1ccc(OC)c(C2C(C(=O)c3cc4ccccc4o3)=C(O)C(=O)N2c2cc(C)on2)c1 (stereo unspecified) | 6.1 | 2.9 | 2.5 | -4.9 | 5.3 | .
COc1cc(NC(=O)C2CCCN2S(=O)(=O)c2ccc3c(c2)CC(C)N3C(C)=O)cc(OC)c1 (stereo unspecified) | 0.5 | 8.5* | -12.4 | 2.4 | -7.9 | -0.4
Cc1ccccc1CN1CCCCC(NC(=O)c2cc(-c3ccccc3)no2)C1=O (stereo unspecified) | . | . | 0.6 | 1.4 | 4.9 | .
COC(=O)c1[nH]c2c(c1C)C(=O)CC(c1cccc(OC)c1)C2 (stereo unspecified) | 0.9 | 12.9* | -1.4 | 1.8 | -0.1 | -2.3
COc1ccc(OC)c(NC(=O)c2ccccc2SC)c1 | -0.2 | -6.7 | -1.4 | 7.8 | -1.1 | .
CC(C)CC1C(=O)N(Cc2cn(CCC3OCCCO3)nn2)CCS(=O)(=O)N1Cc1ccc(-c2ccc(F)cc2)cc1 (stereo unspecified) | 0.9 | 5.5* | 5.9 | 0.3 | 5.4 | 0.0
Cn1c(Cc2cccs2)nnc1SCC(=O)Nc1ccc2cn[nH]c2c1 | . | . | 0.1 | 2.6 | -4.2 | .
O=C(O)c1cc(-c2ccc(Cl)c(Cl)c2)n(-c2ccc(F)cc2)n1 | 1.5 | 12.5* | -4.3 | 3.4 | 2.6 | 1.2
O=C(Cn1c2ccccc2c(=O)c2ccccc21)Nc1ccccc1F | 6.2 | -0.1 | 5.0 | 1.2 | 3.0 | .
CCc1c(C)nc(SCC(=O)c2cccs2)c(C#N)c1C | -3.0 | -2.8 | 3.0 | 3.0 | 7.2 | .
CCN(CC)C(=O)CC[C@@H]1CC[C@]2(CCCN(Cc3ccncc3)C2)O1 | . | . | -0.8 | 9.8 | 0.4 | .
CC(C)C[C@H]1COc2cc(Br)ccc2S(=O)(=O)N1Cc1cn(CCC2OCCCO2)nn1 | . | . | 6.1 | -2.5 | -1.8 | .
SMILES | PG9 Ab binder | V-ATPase pH | NPR2 activator | NR1D1 modulator | NPR1 activator | VATPase regulator
O=C(Nc1ccc2oc(-c3cccnc3)nc2c1)c1ccc([N+](=O)[O-])o1 | -0.5 | 11.0* | -8.1 | -12.8 | 2.9 | 2.4
Cc1ccc(/C=C2\S/C(=N/S(=O)(=O)c3cccs3)NC2=O)cc1 | 1.4 | 21.5* | -3.8 | -2.3 | -0.6 | 0.6
CCOC(=O)Cc1csc(NC(=O)COc2ccccc2)n1 | -0.7 | 11.3* | 3.6 | 1.5 | -0.6 | 0.5
CCOC(=O)c1ccc(NC(=O)C(=O)NCc2ccncc2)cc1 | -2.8 | 11.0* | . | . | . | 1.3
O=c1oc2ccccc2cc1-c1csc(Cc2nc(-c3ccc(Cl)cc3)cs2)n1 | -1.3 | -0.3 | -0.1 | 6.9 | 0.6 | .
COc1ccccc1NC(=O)CSc1ncnc2c1oc1ccccc12 | 2.7 | 1.1 | 7.1 | 0.8 | 1.9 | .
COc1ccc(/C=N/NC(=O)C2c3ccccc3-c3ccccc32)cc1 | 0.4 | 26.6* | -0.6 | 1.1 | -4.1 | 0.4
Cn1cccc1CC(=O)NNC(=S)Nc1ccc(Cl)cc1Cl | -0.4 | 16.5* | -2.7 | -0.3 | 0.6 | -0.6
CCOC(=O)Cn1c(-c2ccccc2)nc2ccccc2c1=O | -1.4 | 0.6 | 6.6 | -1.6 | -1.8 | -2.9
CC(COc1ccc(C#N)c(F)c1)CN1CCC(C(O)(c2ccccc2)c2ccccc2)CC1 (stereo unspecified) | . | . | -13.7 | 6.8 | -19.9 | .
CC(C)c1nc2sc3c(=S)nc[nH]c3c2c2c1CCC2 | -0.1 | -6.3 | -2.2 | 16.5 | 5.3 | .
COc1cc2ccccc2cc1C(=O)N/N=C/c1cccnc1 | -3.2 | 21.5* | -0.8 | 1.2 | -1.5 | 3.1
N#C/C(=C1/SCC(c2ccccc2Cl)S1)n1ccnc1 (stereo unspecified) | . | . | . | -0.4 | . | .
COCCn1c(SCC(=O)NNC(=O)c2ccccc2)nc2ccccc2c1=O | -0.8 | 10.6* | 1.0 | 2.2 | -0.7 | -2.3
N#C/C(=C(/O)COc1ccc(Br)cc1)c1nnc2n1CCCCC2 | 0.6 | 7.5* | 6.9 | -1.8 | 0.1 | -1.3
COc1cccc(NC(=O)Nc2c(-c3ccc(F)cc3)nc3ncccn23)c1 | . | . | 7.5 | -0.9 | 3.5 | .
CN(CC(=O)Nc1ccc(N2CCOCC2)cc1)C(=O)CC(c1ccccc1)c1ccccc1 | 1.0 | 11.7* | 1.0 | 1.8 | -2.0 | 2.4
COc1cccc(CN[C@@H]2CC[C@@]34CCCN3C(=O)CCC[C@H]4C2)c1 | . | . | -5.7 | -2.8 | -1.6 | .
CCOC(=O)Cn1c(=O)c(-c2ccccc2NCc2ccccc2)nc2ccccc21 | 1.8 | -0.8 | -2.3 | 1.1 | -1.9 | 3.5
COc1cc(C(=O)NCc2nnc(SCC(=O)N3CCOCC3)o2)cc(OC)c1OC | -0.8 | 15.8* | -4.2 | -0.2 | 1.4 | -0.5
CCOC(=O)CC[C@H]1CC[C@]2(CCCN(S(C)(=O)=O)C2)O1 | . | . | 2.0 | 1.3 | 0.3 | .
Cc1ccc(C2=N/C(=C\c3c(C)nn(-c4ccccc4)c3N3CCCC3)C(=O)O2)cc1 | 1.0 | 70.5* | 2.8 | 0.8 | -7.0 | -5.9
